Experimental data: PubChem BioAssay AID743287 (Broad Institute, 2014)
Where “and” joins values, the source holds several entries; their conditions need not be identical. Equal values may be shown once. The campaign covered roughly 370,000 compounds. About 2,300 (0.62%) were called active. The list comes from a sample in which actives are over-represented; it also holds similar structures and randomly drawn compounds. A number with no mark means an inactive call.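 How the source made its calls: active means lowest replicate activation of at least 40%, so every replicate reaches that level; inactive means the rest.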

Experiment: GLuc luminescence reporter in INS-1E cells, primary screen for activators of glucose-dependent secretion of insulin (AID 743287);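 further: 0% = median of neutral control wells and 100% = median of IBMX positive control wells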
Conditions: INS-1E GLuc reporter insulin secretion, 2-3 h, at 16.6 µM, stronger effect = higher value

Row | SMILES | activation
1 | CCCN(C)C[C@@H]1OCCCC[C@H](C)Oc2ccc(NS(=O)(=O)c3ccc(C)cc3)cc2C(=O)N([C@H](C)CO)C[C@@H]1C | 7.05%
2 | CN(CCc1cnn(C)c1)Cc1cn(C)nc1-c1ccccc1F | -1.92%
3 | O=C(COC(=O)c1ncc(Cl)c(Cl)c1Cl)NC1CCS(=O)(=O)C1 (stereo unspecified) | 53.1% (active)
4 | O=C(O)CCCN1C(=O)C2C3c4ccccc4C(c4ccccc43)[C@@H]2C1=O (stereo partly specified) | 45.1% (active)
5 | C/C(=N/NC(=O)CSc1ccccn1)c1ccc([N+](=O)[O-])cc1 | 3.45%
6 | COc1ccc(-c2ccccc2C2Cc3nnccc3CN2C(=O)Nc2ccccc2)cc1 (stereo unspecified) | 60.4% (active)
7 | COc1ccc(S(=O)(=O)Nc2cccc3c2O[C@@H](CN(C)C(=O)Nc2cccc4ccccc24)[C@H](C)CN([C@@H](C)CO)C3=O)cc1 | -8.86%
8 | Cc1ccccc1-c1ccc([C@H]2[C@@H](CO)N3C(=O)CN(C(=O)c4cccnc4)C[C@@H]23)cc1 | -14.5%
9 | CCCNC(=O)Nc1ccc2c(c1)OC[C@@H](C)N(CC1CCCC1)C[C@@H](C)[C@H](OC)CN(C)C2=O | -11.9%
10 | C[C@@H]1CN([C@H](C)CO)C(=O)c2cccc(NC(=O)Nc3ccc4c(c3)OCO4)c2O[C@H]1CN(C)C(=O)Nc1ccc(F)cc1 | -11.4%
11 | CN1C(=O)c2cc(NC(=O)c3ccno3)ccc2OC[C@H]2O[C@@H](CC(=O)NCC(F)(F)F)CC[C@@H]21 | 19.2%
12 | NC(=O)COc1ccccc1C(=O)NC12CC3CC(CC(C3)C1)C2 | 17.8%
13 | COc1ccc2c3c(n(C)c2c1)[C@H](CO)N(Cc1ccccc1)CC31CCN(C)CC1 | 15.2%
14 | COC(=O)C1=C(C)N(Cc2cccc(C(F)(F)F)c2)C(=NCc2ccccc2)NC1c1ccc(Cl)cc1 (stereo unspecified) | 160% (active)
15 | COc1ccc(CCNC(=O)CCn2c(=O)c3ccccc3n(CC(=O)NCC3CCCO3)c2=O)cc1OC (stereo unspecified) | 55.9% (active)
16 | COc1ccc2c3c(n(C)c2c1)[C@@H](CO)N(Cc1ccccc1OC)CC31CN(CC2CCOCC2)C1 | 10%
17 | Cc1nc(-c2ccc([N+](=O)[O-])cc2)c(-c2ccccc2)o1 | 97.9% (active)
18 | C[C@H](CO)N1C[C@H](C)[C@@H](CN(C)CC2CC2)OCCCC[C@H](C)Oc2ccc(NC(=O)Cc3ccccc3)cc2C1=O | 7.71%
19 | Cc1nnc(NC(=O)CSc2nc(C3CCCCC3)nc3ccccc23)s1 | 16.1%
20 | CC(C)c1ccc(NS(=O)(=O)c2cn(C)c(=O)n(C)c2=O)cc1 | 18.1%
21 | COc1ccc(Cl)cc1NC(=O)CN(C)CC(=O)Nc1ccc2c(c1)OCO2 | -15.8%
22 | CCOc1ccc(CCNC(=O)COC(=O)C2CCN(S(=O)(=O)c3ccccc3)CC2)cc1OCC | 22%
23 | C=CCSc1nc(N)cc(=O)[nH]1 | 18%
24 | COc1cccc2cc(C(=O)NCc3ccc(C)cc3)c(=N)oc12 | 12.3%
25 | COc1ccc2c3c([nH]c2c1)[C@H](CO)N(CC1CC1)CC31CN(C(=O)Nc2cccc(F)c2)C1 | -17.2%
26 | CN(CC(=O)Nc1ccc(C(N)=O)cc1)S(=O)(=O)c1ccc2c(c1)OCCO2 | -7.44%

Row | SMILES | activation
27 | C=CCNc1nc(N)c([N+](=O)[O-])c(NC2CCCCC2)n1 | 20.2%
28 | C[C@@H]1CN([C@H](C)CO)S(=O)(=O)c2ccc(-c3ccccc3)cc2O[C@@H]1CN(C)CC1CC1 | 10.8%
29 | CC1CN(C(=S)Nc2ccc(Br)cc2Cl)CC(C)O1 (stereo unspecified) | -10.5%
30 | CO[C@H]1CN(C)C(=O)c2cc(NS(C)(=O)=O)ccc2OC[C@@H](C)N(C(=O)NC(C)C)C[C@@H]1C | 8.6%
31 | CCSc1ccccc1C(=O)Nc1ccc2c(c1)OCO2 | -1.24%
32 | O=S(=O)(NCC[C@H]1CC[C@@H](NS(=O)(=O)c2cccc(Cl)c2)[C@@H](CO)O1)c1cccc(F)c1 | -5.04%
33 | COc1cccc(-c2ccc3n(c2=O)C[C@@H]2[C@@H](CO)[C@H](C(=O)NC4CCC4)[C@H]3N2C)c1 | 7.74%
34 | COc1ccc2oc(=O)c(C(=O)NCc3ccccn3)cc2c1 | 70.8% (active)
35 | C[C@@H]1CN([C@H](C)CO)C(=O)c2cccc(NS(=O)(=O)c3cn(C)cn3)c2O[C@H]1CN(C)S(=O)(=O)c1ccc(Cl)cc1 | 12%
36 | COc1ccc(-c2cc(NC=O)c3ncc(-c4ccccc4)n3c2)cc1OC | 2.43%
37 | CC1CN(Cc2ccccc2)C(=S)NC1=O (stereo unspecified) | 41.2% (active)
38 | Cc1cccc(-c2ccc(C3[C@H]4CNC[C@@H]3N4S(=O)(=O)c3ccccc3F)cc2)c1 (stereo partly specified) | -12.2% and 1.38%
39 | CC=CCn1c(SCCCc2ccccc2)nc2c1c(=O)[nH]c(=O)n2C | 3.95%
40 | CO[C@@H]1CN(C)C(=O)c2ccc(NS(C)(=O)=O)cc2OC[C@@H](C)N(C(=O)CC2CC2)C[C@@H]1C | -7.78%
41 | COC(=O)C1=C(C)N(Cc2ccccc2)C(=NCCCOC(C)C)N[C@H]1c1ccccc1 | -19.7%
42 | COc1ccc2c3c(n(C)c2c1)[C@H](CO)N(C(=O)NC(C)C)CC31CN(CC2CCCCC2)C1 | -8.45%
43 | O=C(COC(=O)c1cccc(Cl)c1)Nc1ccc2[nH]c(=O)[nH]c2c1 | 5.13%
44 | CO[C@H]1CN(C)C(=O)c2ccc(NC(=O)C3CCCC3)cc2OC[C@@H](C)NC[C@@H]1C | -7.48%
45 | C[C@@H]1CN([C@@H](C)CO)C(=O)c2cccc(NC(=O)Nc3cccc4ccccc34)c2O[C@@H]1CN(C)CC1CC1 | 21.1%
46 | CNC[C@H]1Oc2ccccc2CC(=O)N(C)C[C@H]1C | 13.7%
47 | CC(=O)Nc1cc(-c2ccccc2F)cn2c(-c3cccc(C(F)(F)F)c3)cnc12 | 2.99%
48 | COc1ccc2c3c([nH]c2c1)[C@H](CO)N(C(=O)Nc1ccc(F)cc1)CC31CCN(C(=O)Nc2c(C)noc2C)CC1 | -8.35%
49 | C[C@@H]1CN([C@H](C)CO)S(=O)(=O)c2ccc(C3=CCCC3)cc2O[C@H]1CN(C)C(=O)CC1CC1 | -5.57%
50 | CCOc1ccc(C(C)NC(=O)CN2C(=O)NC3(CCCCC3)C2=O)cc1OCC (stereo unspecified) | 5.62%
51 | COc1ccc(-c2c(NC(=O)c3ccco3)oc3ccc(Cl)cc3c2=O)cc1 | 106% (active)
52 | CCc1n[nH]c(=S)n1/N=C/c1c[nH]c2ccc(Br)cc12 | 6.23%

Row | SMILES | activation
53 | NC(=O)Nc1ccccc1C(=O)NCCc1ccccc1 | 16.6%
54 | CC(=O)N1CCc2c(sc(NC(=O)CCS(=O)(=O)c3ccc(C)cc3)c2C(N)=O)C1 | 4.75%
55 | COc1ccc(NC(=O)N(C)C[C@@H]2Oc3c(NS(=O)(=O)c4cn(C)cn4)cccc3C(=O)N([C@H](C)CO)C[C@@H]2C)cc1 | 8.28%
56 | Cc1cc(NCc2cccnc2)no1 | -3.31%
57 | CCCCCN1CC(O)=C(c2nc(-c3ccc(Cl)cc3)cs2)C1=N | 35.7%
58 | COc1cccc(C#Cc2ccc3c(c2)[C@H]2[C@H](CCN2C(=O)CC2CC2)[C@H](CO)N3)c1 | 0.458%
59 | O=C1[C@H](Cc2ccc(C(F)(F)F)cc2)CCn2nncc2COC[C@@H]2CCCCN12 | 1.36%
60 | COC(=O)C1=C(C)NC(=S)NC1c1ccc(OCC(=O)N2CC(C)OC(C)C2)c(OC)c1 (stereo unspecified) | 8.95%
61 | CC(C)NC(=O)Nc1ccc2c(c1)CC(=O)N(C)C[C@@H](C)[C@@H](CN(C)C(=O)OC(C)(C)C)O2 | 9.38%
62 | COc1ccc(-c2cc(C(=O)N(C)Cc3ccc(OC)c(OC)c3OC)c3ccccc3n2)cc1OC | 62.1% (active)
63 | Brc1ccccc1/C=N/Nc1nc2ccccc2o1 | 46.6% (active)
64 | CC(C)(C)c1ccc(S(=O)(=O)NC(=O)C2(C)CCN2C(=O)CC2CC2)cc1 (stereo unspecified) | 7.26%
65 | CN(C)CC(=O)N1CC2(C1)[C@H](c1ccccc1)[C@H](CO)N2C(=O)C1CC1 | 10.8%
66 | Cc1cc(C)c2oc(C(=O)Nc3ccc(S(=O)(=O)Nc4nccc(C)n4)cc3)cc(=O)c2c1 | 74.6% (active)
67 | COc1cc2c(cc1OC)/C(=C/C(=O)c1ccc(NC(C)=O)cc1)NCC2 | 70% (active)
68 | COc1ccc(S(=O)(=O)N(C)C)cc1NC(=O)COC(=O)c1n[nH]c2ccccc12 | -5.72%
69 | CC(=O)Nc1ccc(S(=O)(=O)N2CCC(C(=O)NC3CC3)CC2)cc1 | 29.2%
70 | Cc1cc(C(=O)Nc2cccc3c2O[C@H](CN(C)C(=O)Nc2ccccc2)[C@@H](C)CN([C@H](C)CO)C3=O)n(C)n1 | 26.8%
71 | COc1ccc(CCNC(=O)c2nnc(CS(=O)(=O)c3ccccc3)o2)cc1OC | 6.41%
72 | COc1cccc(S(=O)(=O)N2CCC3(CC2)CN[C@H](CO)c2c3c3ccc(OC)cc3n2C)c1 | -2.73%
73 | COc1ccc(CN(C)Cc2nc3cc(OC)c(OC)cc3c(=O)[nH]2)c(OC)c1 | -31.6%
74 | NC(c1csc(NC(=O)Nc2cccc(C(F)(F)F)c2)n1)C1CCCCC1 (stereo unspecified) | 48.3% (active)
75 | O=C1NCCOCc2cn(nn2)CC[C@@H]1Cc1ccccc1 | 9.64%
76 | CC(C)C#Cc1ccc2c(c1)O[C@H](CN(C)CC1CCOCC1)[C@@H](C)CN([C@H](C)CO)S2(=O)=O | -18.8%
